{
  "source": "PubChem BioAssay (NCATS)",
  "note": "Results filed as inconclusive are left out. A call without a number means that no potency is given here. The source made the active and inactive calls. The call rests on the fitted dose curve; in most records, active means well fitted inhibition curve with a large enough effect; inconclusive means small, poorly fitted or top-dose-only effect; inactive means no such curve, though single readings can be large or run the other way. Potency means the concentration at half of the fitted maximal effect.",
  "data": [
    {"biological_target": "N-terminal Xaa-Pro-Lys N-methyltransferase 1 (Homo sapiens) (UniProt Q9BV86)", "sequence (Q9BV86 whole entry, looked up)": "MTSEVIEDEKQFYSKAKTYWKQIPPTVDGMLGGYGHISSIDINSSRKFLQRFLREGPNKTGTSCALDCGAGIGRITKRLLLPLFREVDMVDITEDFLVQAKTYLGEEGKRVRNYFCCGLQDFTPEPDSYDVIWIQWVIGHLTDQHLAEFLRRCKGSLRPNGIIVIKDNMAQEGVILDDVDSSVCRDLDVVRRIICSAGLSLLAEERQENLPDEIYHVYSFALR", "assay": "qHTS Assay for Inhibitors of N-terminal methyltransferase 1 (NTMT1): LOPAC validation of the NTMT1 SAHH-coupled ThioGlo3 Assay (AID 1347143);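 further: SAH from peptide methylation measured as thiol fluorescence via SAHH coupling and ThioGlo3; nearly all actives have a fitted effect of over 70% in size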", "conditions": "recombinant NTMT1, SAHH-coupled ThioGlo3 fluorescence; series mostly up to 114 µM", "method_in_brief": "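Inhibition of NTMT1 methylation of peptide SPKRIA is followed by converting SAH with SAHH and labelling the released thiol with ThioGlo3. Plates are read at 340/450nm before and 30 min after reagent addition, both at room temperature.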", "values": [
      {"compound": "CCCn1c(=O)c2[nH]c(-c3ccc(S(=O)(=O)O)cc3)nc2n(CCC)c1=O", "Potency": "inactive"},
      {"compound": "NC(=Nc1ccccc1)NC(=O)c1nc(Cl)c(N)nc1N", "Potency": "56.2 µM (active)"},
      {"compound": "CC(C)(C)c1cc(/C=C(\\C#N)C(N)=S)cc(C(C)(C)C)c1O", "Potency": "inactive"},
      {"compound": "CC#CCOC(=O)c1c(C)nc2sc3c(c2c1N)CCC(O)C3", "note": "(configuration not stated)", "Potency": "56.2 µM (active)"},
      {"compound": "COc1cc(CC(=O)O)ccc1O", "Potency": "inactive"},
      {"compound": "Nc1ccc2c3c(cccc13)C(=O)NC2=O", "Potency": "inactive"},
      {"compound": "N=C(N)SCCc1cnc[nH]1", "Potency": "inactive"},
      {"compound": "O=c1cc(-c2ccccc2)[nH]c2nc(Cl)ccc12", "Potency": "79.4 µM (active)"},
      {"compound": "C[C@H](O)C(=O)C1=Nc2c(nc(N)[nH]c2=O)NC1", "Potency": "44.7 µM (active)"},
      {"compound": "CC[C@@H]1Cc2cc(O)ccc2C2=C1c1ccc(O)cc1C[C@H]2CC", "Potency": "79.4 µM (active)"},
      {"compound": "N[C@@H](CCC(=O)N[C@H](CSN=O)C(=O)NCC(=O)O)C(=O)O", "Potency": "inactive"},
      {"compound": "CN(C)S(=O)(=O)c1ccc2c(c1)/C(=C/c1cc3c([nH]1)CCCC3)C(=O)N2", "Potency": "inactive"},
      {"compound": "O=C(O)CCC(=O)N1CCCC1C(=O)O", "note": "(configuration not stated)", "Potency": "inactive"},
      {"compound": "Cn1c(=O)c2[nH]c(-c3ccc(S(=O)(=O)O)cc3)nc2n(C)c1=O", "Potency": "12.6 µM (active)"},
      {"compound": "Cn1cc(C(F)(F)F)nc1-c1ccc(OCC(O)CNCCOc2ccc(O)c(C(N)=O)c2)cc1", "note": "(configuration not stated)", "Potency": "56.2 µM (active)"},
      {"compound": "COc1ccc2c(c1)CCC1C2CC[C@@]2(C)C1CC[C@@H]2NCCCCCCN1C(=O)C=CC1=O", "note": "(some centres not stated)", "Potency": "inactive"},
      {"compound": "Nc1ccc(-c2nc3ccc(-c4nc5ccc(N)cc5[nH]4)cc3[nH]2)cc1", "Potency": "56.2 µM (active)"}
    ]}
  ]
}
